PubChem BioAssay (EPA / NIEHS)
Values joined by “and” are separate entries in the source; they are usually repeats but may differ in a detail not shown here. Equal entries are not always repeated. Results filed as inconclusive are left out. Where a structure was tested more than once in an assay, its records may differ in their call. Active and inactive are the calls of the source. How the source made its calls, unless noted: active means hit-call score of the fitted dose curve at least 0.9, where 1 is the maximum; inconclusive means response in the unintended direction; inactive means score below 0.9.

Key:
[1] = read-out: glucuronosyltransferase (UGT1A1), UGT1A1 (gene 54658); experiment: CLD_UGT1A1_48hr: CellzDirect (CLD) Gene Expression Assay for glucuronosyltransferase (UGT1A1) at 48 hours (AID 2283709);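 further: actives increase expression relative to DMSO so potency refers to induction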
Outline: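 Human primary hepatocytes dosed daily for two days (0.2% DMSO vehicle), harvested at 48 h. UGT1A1 mRNA induction measured by quantitative nuclease protection assay with chemiluminescence; gain of signal versus DMSO; cytotoxicity flagged from morphology.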

[2] = STM_H9_OrnithineISnorm_perc: Stemina devTOX quickPredict H9 human embryonic stem cell (hESC)-based Assay for Ornithine (ORN) Metabolite Biomarker, Normalized (AID 2283712; active means hit-call score of the fitted dose curve at least 0.9, where 1 is the maximum; inactive means score below 0.9;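 further: ornithine released into spent medium during last day measured by mass spectrometry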)
Outline: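 Undifferentiated pluripotent H9 hESCs were exposed to compound for 72h, with media and compound replaced every 24h. Ornithine in final 24-h conditioned media was measured by UPLC-HRMS, normalized to 13C-labeled spike-in standard and to median 0.1% DMSO control.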

[3] = STM_H9_CystineISnorm_perc: Stemina devTOX quickPredict H9 human embryonic stem cell (hESC)-based Assay for Cystine (CYSS) Metabolite Biomarker, Normalized (AID 2283713; active means hit-call score of the fitted dose curve at least 0.9, where 1 is the maximum; inactive means score below 0.9)
Outline: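 Undifferentiated H9 hESCs were exposed to compound for 72h, with medium and compound replaced every 24h. Final-24h conditioned medium was deproteinized and analyzed by UPLC-HRMS. Cystine EIC area was normalized to spiked C13 standard and 0.1% DMSO median.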

[4] = STM_H9_OrnCyssISnorm_ratio: Stemina devTOX quickPredict H9 human embryonic stem cell (hESC)-based Assay for Ornithine (ORN):Cystine (CYSS) Ratio (AID 2283714)
Outline: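 Steps: H9 hESCs in pluripotent state dosed 72h, medium plus compound renewed every 24h; conditioned medium from the final 24h deproteinized in 40% acetonitrile; ORN and CYSS quantified by UPLC-HRMS with C13 spike-ins; ratio relative to vehicle.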

[5] = CEETOX_H295R_MTT_cell_viability: Viability Assessment in the CeeTox HT-H295R MTT Assay (AID 2283718; active means hit-call score of the fitted dose curve at least 0.9, where 1 is the maximum; inactive means score below 0.9;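 on AC50: curve fitted both ways so AC50 may mark viability loss or gain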)
Outline: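 MTT reduction (0.5 mg/ml, 4 h at 37 C; absorbance at 570 and 650 nm) gave viability as background-corrected percent change versus controls. H295R cells had 48 h forskolin (10 uM) prestimulation, then 48 h chemical exposure at 0.1% DMSO.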

[6] = Tanguay_ZF_120hpf_ActivityScore_legacy: (Legacy) Oregon State University Tanguay Lab 120 Hour Post-fertilization zebrafish Assay Score for Activity (AID 2283742);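 on AC50: dechorionated Tropical 5D wild-type zebrafish embryos held singly per well; static exposure from 6 hpf until 120 hpf at 28 °C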
Outline: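 Embryos are staged, enzymatically dechorionated at 4 hpf, placed individually at 6 hpf, then held in test chemical (0.64% DMSO) at 28C until 120 hpf. Mortality and malformations are scored by brightfield, with non-mortality endpoints skipped for dead embryos.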

[7] = target: Luciferin 4-monooxygenase (Photinus pyralis) (UniProt P08659); experiment: CCTE_Simmons_QuantiLum_inhib_2: CCTE's Firefly Luciferase Inhibition Assay, Simmons Lab (AID 2283767)
Chain of Luciferin 4-monooxygenase (Photinus pyralis) (P08659 whole entry, looked up): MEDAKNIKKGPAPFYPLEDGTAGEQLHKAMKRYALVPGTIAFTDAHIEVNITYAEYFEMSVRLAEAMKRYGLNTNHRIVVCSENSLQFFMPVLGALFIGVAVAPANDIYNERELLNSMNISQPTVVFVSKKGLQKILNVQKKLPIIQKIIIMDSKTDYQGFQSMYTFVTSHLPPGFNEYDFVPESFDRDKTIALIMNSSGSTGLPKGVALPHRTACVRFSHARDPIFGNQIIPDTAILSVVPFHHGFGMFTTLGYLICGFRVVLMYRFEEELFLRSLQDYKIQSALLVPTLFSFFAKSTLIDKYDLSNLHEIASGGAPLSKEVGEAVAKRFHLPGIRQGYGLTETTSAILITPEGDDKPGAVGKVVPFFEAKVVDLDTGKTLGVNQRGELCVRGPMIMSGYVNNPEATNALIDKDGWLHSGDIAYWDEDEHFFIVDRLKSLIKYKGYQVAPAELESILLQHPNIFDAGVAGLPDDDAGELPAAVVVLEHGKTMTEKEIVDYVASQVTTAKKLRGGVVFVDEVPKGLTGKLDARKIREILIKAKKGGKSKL
Outline: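 Recombinant firefly luciferase (5 ng/well, 200 mM potassium phosphate with 1 mg/ml BSA) was exposed to 8 concentrations from 5 nM to 87.5 uM (final, 0.5% DMSO) for 30 min at 37C in the dark. Loss of luminescence versus DMSO was read after injecting D-luciferin/ATP-analogue reagent.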

[8] = test system: chicken Androgen Receptor (AR), gene 422165; experiment: ATG_chAR_XSP1: Attagene TRANS-FACTORIAL Multi-Species (XSP1) HepG2 Assay for chicken Androgen Receptor (AR) (AID 2283768)
Outline: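 HepG2 cells transiently transfected with multiplexed GAL4-UAS reporter units expressing chimeric chicken AR-Gal4; 3 nM 6-alpha-fluorotestosterone for partial AR stimulation; 24 h after dosing, reporter mRNA by RT-PCR and capillary electrophoresis, gain-of-signal versus DMSO.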

[9] = test system: frog Androgen Receptor (AR), gene 399456; experiment: ATG_frAR_XSP1: Attagene TRANS-FACTORIAL Multi-Species (XSP1) HepG2 Assay for frog Androgen Receptor (AR) (AID 2283770)
[10] = test system: zebrafish Androgen Receptor (AR), gene 100005148; experiment: ATG_zfAR_XSP1: Attagene TRANS-FACTORIAL Multi-Species (XSP1) HepG2 Assay for zebrafish Androgen Receptor (AR) (AID 2283771)
Outline: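 HepG2 cells were transiently transfected with a zebrafish AR-GAL4 reporter system and partially stimulated with 3 nM 6-alpha-fluorotestosterone. Reporter mRNA was measured after 24 h dosing by RT-PCR with capillary electrophoresis, and gain-of-signal was fitted relative to DMSO.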

[11] = ArunA_CellTiter_hNC: Viability Assessment in the ArunA Biomedical's Oris Neural Crest (hNC) Cell Migration Assay (AID 2283752)
Outline: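 Human H9-derived neural crest stem cells were plated at 60,000 per well on Matrigel in growth medium with LIF and bFGF, incubated 16 h at 37C, then exposed to chemical for 72 h. Viability was read with CellTiter Aqueous One as loss of signal versus DMSO.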

[12] = ArunA_CellTiter_hNP: Viability Assessment in the ArunA Biomedical's Oris Neural Crest (hNC) Cell Migration Assay (AID 2283753)
Outline: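 H9-derived hNP1 neuroprogenitors, 60,000/well on Matrigel, cultured 16 h, then 72 h chemical exposure in test medium. Cell titer via CellTiter Aqueous One; positive-direction fit vs DMSO.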

[13] = ArunA_Migration_hNP: ArunA Biomedical's Oris Neuroprogenitor (hNP) Cell Migration Assay (AID 2283754)
Outline: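 Human H9-derived hNP1 neuroprogenitors on Matrigel with LIF/bFGF, plated around seeding stoppers for 16 h at 37C; stoppers removed at start of 72 h chemical exposure. Calcein-AM staining, fluorescence 494/517 nm in detection zone; loss-of-signal vs DMSO; cytochalasin D control.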

[14] = ArunA_Migration_hNC: ArunA Biomedical's Oris Neural Crest (hNC) Cell Migration Assay (AID 2283755)
Outline: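 Human H9-derived neural crest stem cells, 60,000/well on Matrigel, 16 h at 37C, then 72 h chemical exposure after seeding-stopper removal. Migration into detection zone read as calcein-AM fluorescence (ex494/em517), relative to DMSO.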

[15] = ArunA_NOG_NucleusCount: ArunA Biomedical's Neurite Outgrowth (NOG) Assay for Nucleus Count (AID 2283756)
Outline: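 Human H9-derived differentiated neurons were exposed for 48 h right after seeding. Hoechst-stained nuclei gated by size and intensity were counted by automated high-content imaging as viable neurons. Loss of signal vs DMSO.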

[16] = ArunA_NOG_NeuritesPerNeuron: ArunA Biomedical's Neurite Outgrowth (NOG) Assay for Neurites Per Neuron (AID 2283758)
Outline: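 Differentiated human H9-derived neurons exposed to chemicals for 48 h from seeding, then stained with Hoechst and βIII-tubulin/DyLight 488. Automated imaging counted neurites (processes >10 um) per valid neuron; loss of signal versus DMSO scored.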

[17] = target: zebrafish Estrogen Receptor (ESR1), esr1 (gene 259252) (UniProt P57717); experiment: ATG_zfER1_XSP1: Attagene TRANS-FACTORIAL Multi-Species (XSP1) HepG2 Assay for zebrafish Estrogen Receptor (ESR1) (AID 2283772)
Chain of zebrafish Estrogen Receptor (ESR1), esr1 (gene 259252) (P57717 whole entry, looked up, the tested form may be a part): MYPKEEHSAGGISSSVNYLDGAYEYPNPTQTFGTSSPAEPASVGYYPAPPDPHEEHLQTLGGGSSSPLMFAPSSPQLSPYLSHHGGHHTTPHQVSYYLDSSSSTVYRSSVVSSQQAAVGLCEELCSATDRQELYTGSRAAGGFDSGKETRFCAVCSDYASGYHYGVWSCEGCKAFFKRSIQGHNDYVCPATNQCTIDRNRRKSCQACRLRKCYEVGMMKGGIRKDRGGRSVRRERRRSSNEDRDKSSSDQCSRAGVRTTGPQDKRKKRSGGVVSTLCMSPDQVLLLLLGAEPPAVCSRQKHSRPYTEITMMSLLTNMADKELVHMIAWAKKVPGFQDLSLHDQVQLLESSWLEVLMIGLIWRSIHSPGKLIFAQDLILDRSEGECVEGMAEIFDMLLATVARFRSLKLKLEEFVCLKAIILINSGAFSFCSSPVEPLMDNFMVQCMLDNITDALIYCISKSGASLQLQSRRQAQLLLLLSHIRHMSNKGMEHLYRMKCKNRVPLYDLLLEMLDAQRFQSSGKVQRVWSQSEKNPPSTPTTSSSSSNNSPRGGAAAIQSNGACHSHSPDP
Outline: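 Transfect HepG2 with GAL4-UAS multi-reporter constructs; treat 24 h (medium carries 3 nM 6-alpha-fluorotestosterone); extract RNA, reverse-transcribe, PCR-amplify, FAM-label, digest with HpaI; resolve by capillary electrophoresis and compare against DMSO baseline.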

[18] = test system: Thyroperoxidase (TPO), gene 445522; experiment: CCTE_Simmons_GUA_TPO: CCTE's Guaiacol Assay for Thyroperoxidase (TPO) Inhibition, Simmons Lab (AID 2283750)
Outline: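 Porcine thyroid microsomes (25 ug) in 200mM potassium phosphate, preincubated 30 s at 37C with compound (8 concentrations, 5 nM–87.5 uM) and 35mM guaiacol; 1mM H2O2 starts reaction. Absorbance change at 450nm over first 80 s; loss of signal versus DMSO, three replicates.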

Measured: AC50

O=C(Nc1ccc([N+](=O)[O-])cc1Cl)c1cc(Cl)ccc1O
inactive: [1] | [2] | [3] | [4] | [5] | [6] | [7]

O=C(O)C1(C(=O)Nc2ccc(Cl)cc2Cl)CC1
active: [4] 9.92 µM | [6] 19.6 µM
inactive: [1] | [2] | [3]

CCC(O)=C1C(=O)CC(C(=O)O)CC1=O (configuration not stated)
inactive: [1]

CCCCCOC(=O)COc1cc(N2C(=O)C3=C(CCCC3)C2=O)c(F)cc1Cl
inactive: [1] | [3] | [4] | [5] | [6]
active: [2] 0.104 µM

CCCCOCCOCCOCc1cc2c(cc1CCC)OCO2
inactive: [5] | [7]
active: [1] 2.22 µM | [6] 4.35 µM

COC(=O)CSc1cc(N=c2sc(=O)n3n2CCCC3)c(F)cc1Cl
active: [1] 5.72 µM | [2] 78.8 µM | [3] 83 µM | [4] 80 µM
inactive: [6]

COc1nc(C)nc(NC(=O)NS(=O)(=O)c2ccccc2OCCCl)n1
inactive: [1]

COC(=O)c1ccccc1C(=O)O
inactive: [1] | [3] | [4] | [5] | [6]
active: [2] 0.00297 µM

CCOC(=O)C(C)Oc1ccc(Oc2cnc3cc(Cl)ccc3n2)cc1 (configuration not stated)
active: [3] 9.92 µM
inactive: [1] | [2] | [6]

COC(=O)c1c(Cl)nn(C)c1S(=O)(=O)NC(=O)Nc1nc(OC)cc(OC)n1
inactive: [1]

CCCN(CCC)c1c([N+](=O)[O-])cc(C(F)(F)F)c(N)c1[N+](=O)[O-]
active: [1] 3.96 µM
inactive: [2] | [3] | [6]

COC(=O)c1ccccc1S(=O)(=O)NC(=O)Nc1nc(OC(F)F)cc(OC(F)F)n1
inactive: [1]

CCCCOC(=O)[C@@H](C)Oc1ccc(Oc2ccc(C(F)(F)F)cn2)cc1
inactive: [1] | [5] | [6]
active: [2] 80.7 µM | [3] 42.8 µM | [4] 52.8 µM

c1ccc2[nH]c(-c3cscn3)nc2c1
inactive: [1] | [5] | [6]

C#CCOC(=O)[C@@H](C)Oc1ccc(Oc2ncc(Cl)cc2F)cc1
active: [2] 65.5 µM | [3] 11.1 µM | [4] 86.9 µM
inactive: [1] | [5] | [6]

CCCCC(CC)COC(=O)c1ccccc1C(=O)O (configuration not stated)
inactive: [1] | [5] | [6] | [9] | [10]
active: [2] 341 µM | [3] 250 µM | [4] 283 µM | [8] 26.5 µM

CCSC(=O)N(CC(C)C)CC(C)C
inactive: [1] | [2] | [3] | [4] | [6]

OB(O)O
inactive: [1] | [2] | [3] | [6]

COC(=O)c1cccc(C)c1S(=O)(=O)NC(=O)Nc1nc(OCC(F)(F)F)nc(N(C)C)n1
inactive: [1]

COC(=O)c1ccc(CNS(C)(=O)=O)cc1S(=O)(=O)NC(=O)Nc1nc(OC)cc(OC)n1
inactive: [1]

CC(C)(c1ccc(O)cc1)c1ccc(O)cc1
active: [2] 67.3 µM | [6] 45 µM and 33.6 µM and 35.6 µM | [17] 1.26 µM
not listed: [8] | [9] | [10] | [18]
inactive: all other assays above

CSC(=O)c1cccc2nnsc12
active: [2] 80.2 µM | [3] 81.4 µM | [4] 78.6 µM
inactive: [1] | [5] | [6] | [18] | [7]

CC(C)(C)[C@@H](O)[C@@H](Cc1ccc(Cl)cc1)n1cncn1
inactive: [1] | [2] | [3] | [5] | [6]
active: [4] 88.7 µM

CCCN(CCC)C(=O)SCC
inactive: [1] | [5] | [6]

C=CCOC(Cn1ccnc1)c1ccc(Cl)cc1Cl (configuration not stated)
inactive: [1] | [2] | [3] | [5] | [10] | [17]
active: [6] 11.7 µM

COC(=O)c1ccc(I)cc1S(=O)(=O)NC(=O)Nc1nc(C)nc(OC)n1
inactive: [1] | [2] | [3] | [6]

CN(C)C(=O)Nc1ccc(Cl)c(Cl)c1
active: [3] 70.5 µM | [4] 82.4 µM
inactive: [1] | [2] | [5] | [6] | [7]

Oc1ccc(C(c2ccc(O)cc2)C(Cl)(Cl)Cl)cc1
active: [2] 0.00653 µM | [6] 30.8 µM
inactive: [1] | [3] | [5] | [7] | [17]

CCN(Cc1c(F)cccc1Cl)c1c([N+](=O)[O-])cc(C(F)(F)F)cc1[N+](=O)[O-]
inactive: [1] | [3] | [4] | [6]
active: [2] 17.2 µM | [5] 13.3 µM
